# From PubChem BioAssay AID720553 (National Center for Advancing Translational Sciences (NCATS), 2013)
# In all, about 340,000 compounds went through this assay and about 3,300 (0.97%) were called active. The full list was thinned out, with actives kept by preference. A number with no mark means an inactive call.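 The calls were made as follows: active = maximum activity change below -70%; inconclusive = maximum activity change from -70% to -50%; inactive = maximum activity change above -50%.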
# Test system: Potassium voltage-gated channel subfamily H member 2, brain isoform KCNH2 3.1 (human)
# Assay: qHTS for Inhibitors of KCHN2 3.1: Mutant qHTS
# Settings: U2OS KCNH2 3.1, thallium flux FluxOr; active compounds read low
# Outline: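 Normalized rate constant (relative to positive and negative DMSO controls) derived from a 2 min kinetic fluorescence read after stimulation; U2OS cells expressing the 3.1 isoform via virus at 1.77 x 10^8 /mL.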
# % is scaled to controls: 0 for no effect and ±100 for the full control effect.
row,Compound,activity change
1,COc1cc(C2C(C#N)=C(N)Oc3n[nH]c(-c4ccccn4)c32)cc(OC)c1OC (stereo not drawn),-3.63%
2,Cc1ccc(C)c(NC(=S)NNC(=O)c2csc(C)c2)c1,-0.222%
3,COc1ccc(C(CNC(=O)c2ccc(OCc3cscn3)cc2)N2CCCC2)cc1 (stereo not drawn),-4.07%
4,Cc1cc(OCC(=O)Nc2nccs2)c2c(C)c(C)c(=O)oc2c1,-8.76%
5,C[C@H](O)[C@@H]1C(=O)N2CCc3c([nH]c4ccccc34)[C@@H]2C[C@@H]1N(C)C(=O)Nc1ccc(F)cc1,-6%
6,CCOc1cc(/C=N/NC(=O)c2c(C)nc3ccc(Cl)cn23)ccc1O,6.54%
7,C[C@@H]1CN([C@@H](C)CO)C(=O)c2c(c3ccccc3n2C)-c2ccccc2CO[C@H]1CN(C)C(=O)C1CC1,14.8%
8,Cc1ccc(S(=O)(=O)NN=C2CC(C)(C)CC(=O)C2(C)C)cc1,-9.11%
9,CCOc1ccc(CN2CCN(CCCc3ccccc3)C(CCO)C2)cc1 (stereo not drawn),-77.7% (active)
10,C[C@H]1CN([C@@H](C)CO)C(=O)CCCn2nncc2CO[C@@H]1CN(C)S(=O)(=O)c1cccc(C#N)c1,-3.59%
11,CN(c1ccccc1)S(=O)(=O)c1ccc(C(=O)NCc2cccnc2)cc1,-7.84%
12,C[C@@H]1CN([C@@H](C)CO)C(=O)CCCn2nncc2CO[C@H]1CN(C)Cc1ccc(C(F)(F)F)cc1,15.2%
13,Cc1ccccc1CN1CCN(C(=O)c2cccc(F)c2)CC1,-16.7%
14,Cc1ccccc1C(=O)Nc1cccc(-c2nnc(SCC(=O)O)n2C)c1,-82.3% (active)
15,COc1cccc(-n2c(SCC(=O)NC3CCCCC3)nc3n[nH]c(C)c3c2=N)c1,13.7%
16,CN1OC[C@@H]2CN(S(=O)(=O)c3cccc(C(F)(F)F)c3)[C@H](c3ccc(-c4cc5ccccc5o4)cc3)C[C@@H]21,-6.35%
17,Cc1onc(-c2ccccc2)c1-c1nnc(COC(=O)c2ccc(N(C)C)cc2)o1,-2.8%
18,CCCCCC(=O)N1C[C@H](O)[C@@H](n2cc(COC(=O)c3ccccc3)nn2)C[C@@H]1c1ccc(C)cc1,-34.6%
19,CCN=C1S/C(=C\c2cc(Br)ccc2OCC(=O)OCC)C(=O)N1CC,-71.6% (active)
20,Cc1cc(=O)oc2cc(NC(=O)C(C)Oc3ccccc3)ccc12 (stereo not drawn),16.9%
21,Cc1ccc(/C=C/C(=O)Nc2cc(S(=O)(=O)N3CCCCCC3)ccc2OCC(F)(F)F)o1,-83.4% (active)

row,Compound,activity change
1,Cc1cc(C)c2nc(N(CCN(C)C)C(=O)/C=C/c3cccs3)sc2c1,-103% (active)
2,COc1ccccc1C(=O)Nc1ccnn1C1CCN(Cc2cnn(C)c2)CC1,-32.4%
3,O=C(c1ccc(Cl)c([N+](=O)[O-])c1)N1CCN(c2ccccc2)CC1,9.67%
4,COc1ccccc1C(c1nnnn1C(C)(C)C)N1CCN(Cc2ccccc2)CC1 (stereo not drawn),5%
5,CC(OC(=O)c1cccnc1Cl)C(=O)NC1CCCCC1 (stereo not drawn),22.3%
6,COCC(=O)Nc1c(C(=O)N2CCCC2)oc2ccccc12,6.72%
7,N#CCSc1ccccc1NC(=O)CN1C(=O)NC(CCc2ccccc2)C1=O (stereo not drawn),0.381%
8,CCN(CC)C(=O)C1=C(C)N(Cc2ccc(OC)cc2)C(=O)C(CC(=O)NCCCCc2ccccc2)C1 (stereo not drawn),-3.76%
9,CCOC(=O)N1CCN(CC(=O)Nc2ccc(F)cc2)CC1,-43.8%
10,COC(=O)C(Cc1c[nH]c2ccccc12)NC(=O)CCNC(=O)c1ccco1 (stereo not drawn),3.09%
11,COc1cc(OC)cc(C(=O)Nc2ccc(-c3nc4ccccc4o3)c(O)c2)c1,-93.4% (active)
12,O=C(COC(=O)c1ccccc1Cl)NC1CCCCCCC1,-1.39%
13,O=C(Nc1ccc2c(c1)[C@@H]1C[C@@H](CC(=O)N3CCCCC3)O[C@@H](CO)[C@@H]1O2)NC1CCCCC1,7.85%
14,C[C@H]1Cn2cnc(C(=O)N[C@@H](Cc3c[nH]c4ccccc34)C(=O)OC(C)(C)C)c2C(=O)N1,-11.5%
15,COCCN(C(=O)COC(=O)Cc1cccc(OC)c1)c1c(N)n(Cc2ccccc2)c(=O)[nH]c1=O,8.15%
16,N#CCCN(C(=S)Nc1ccc(Cl)c(Cl)c1)C1CCCCC1,-7.86%
17,Cc1ccccc1Nc1nc(N)nc(CN2CCN(c3ccccn3)CC2)n1,-0.0863%
18,COc1ccccc1OCCNC(=O)c1cc([N+](=O)[O-])cc([N+](=O)[O-])c1,-8.81%
19,Cc1ccc2nc(N(CCN(C)C)C(=O)C3=COCCO3)sc2c1,-3.64%
20,Cc1cc(Br)ccc1NC(=O)c1sc2ncn(CC(=O)N3CCN(c4ccccn4)CC3)c(=O)c2c1C,-4.47%
21,CN(C(=O)c1cccc(NC(=O)Cc2cccc([N+](=O)[O-])c2)c1)C1CCCCC1,18.4%

row,Compound,activity change
1,COc1cc(C=NC2CCCCC2)ccc1O,-7.89%
2,CC(C)c1ccc(-c2noc(C3CCCN(S(C)(=O)=O)C3)n2)cc1 (stereo not drawn),-21.4%
3,CC(=O)Nc1ccc2c3c(ccc([N+](=O)[O-])c13)CC2,-19%
4,CC1=C(C(=O)N(C)C)CC(CC(=O)NCCc2ccccn2)C(=O)N1CCC1=CCCCC1 (stereo not drawn),6.34%
5,Cc1cc(/C=C2/SC(=O)N(CC(=O)OC(C)C)C2=O)c(C)n1C,-7.88%
6,CCN(C(=O)COC(=O)CCOc1cccc(C)c1)c1c(N)n(Cc2ccccc2)c(=O)[nH]c1=O,11.4%
7,Cc1cc(Nc2ccc(C)c(C)c2)n2ncnc2n1,30.4%
8,C[C@@H]1CN([C@@H](C)CO)C(=O)CCCn2nncc2CO[C@H]1CN(C)C(=O)Nc1ccc(C(F)(F)F)cc1,-12.6%
9,c1ccc(Cn2nnc3c(NCC4CC4)ncnc32)cc1,-1.53%
10,C[C@H]1NS(=O)(=O)c2cc(Cl)ccc2O[C@@H]1c1ccccc1,-5.74%
11,Cc1nc(N2CCN(c3ccccn3)CC2)c2c(C)c(C(=O)Nc3ccc(F)c(Cl)c3)sc2n1,-77.6% (active)
12,O=C(CN1CCN(CC(=O)Nc2ccc3c(c2)OCO3)CC1)Nc1ccc(F)cc1,-109% (active)
13,C[C@@H]1Cn2cnc(C(=O)Nc3ccc(CNC(=O)OC(C)(C)C)cc3)c2C(=O)N1,-19.4%
14,Cc1cc(=O)oc2cc(NC(=O)C3CC(=O)N(Cc4ccccc4)C3)ccc12 (stereo not drawn),-71% (active)
15,COc1ccc(-n2cc(CN(C)Cc3n[nH]c(=O)[nH]3)c(-c3cccc(F)c3)n2)cc1,-14.7%
16,N#Cc1ccc(OCC(=O)Nc2nc(-c3ccccn3)cs2)cc1,6.83%
17,Cc1ccc(C(CNC(=O)Nc2ccccc2)N2CCN(C)CC2)cc1 (stereo not drawn),-194% (active)
18,COc1cc(C(=O)N2CCOC23CCN(Cc2ccccc2)CC3)cc(OC)c1OC,-5.15%
19,O=C(CSc1nnc(-c2ccccn2)n1-c1ccccc1)Nc1ccc2c(c1)OCO2,2.89%
20,CCOc1ccc(NC(=O)N2CCN(CC)CC2)cc1,10.1%
21,C[C@H](CO)N1C[C@H](C)[C@@H](CN(C)S(=O)(=O)c2ccc(F)cc2)OCc2cnnn2CCCC1=O,-2.94%

row,Compound,activity change
1,COCC(=O)N(C)C[C@H]1Oc2cc(Br)ccc2S(=O)(=O)N([C@H](C)CO)C[C@H]1C,-6.83%
2,O=C(COc1ccc2ccc(=O)oc2c1)NCC(O)c1ccccc1 (stereo not drawn),-87.9% (active)
3,CC1CCC2(CC1)NC(=O)N(CC(=O)NCc1ccco1)C2=O (stereo not drawn),15.5%
4,COc1ccc(-c2nc(N)ncc2-c2ccc(Cl)cc2)c(O)c1,-191% (active)
5,Cc1ccc(OCc2nnc(SC3CCc4ccccc4C3=O)n2C)cc1 (stereo not drawn),-114% (active)
6,O=C(O)C1=C(C(=O)O)C2CCC1C2,1.57%
7,O=C(Nc1ccc2c(c1)nc1n2CCCCC1)c1cc(S(=O)(=O)N2CCOCC2)ccc1Cl,-83.4% (active)
8,COc1ccc(C[C@H]2CN3C(=NC[C@H]3C)N2CCNC(=O)CCC2CCCCC2)cc1,-109% (active)
9,COc1ccc(OC)c(NC(=O)C2CCCN2S(=O)(=O)c2ccc3c(c2)CC(C)N3C(C)=O)c1 (stereo not drawn),12.8%
10,OC(COc1ccccc1)CN1CCN(c2cccc(Cl)c2)CC1 (stereo not drawn),-33.9%
11,COc1ccc(CSc2nc(N3CCOCC3)c3c(c2C#N)CC(C)(C)OC3)cc1,-85.2% (active)
12,Cc1ccc(C)c(NC(=O)c2ccc3nccnc3c2)c1,5.85%
13,COc1ccc(/C=C(\NC(=O)c2ccccc2)C(=O)NCCN2CCOCC2)cc1OC,-4.51%
14,CC1CN(C(=O)CCC(=O)NCc2cccnc2)c2ccccc2O1 (stereo not drawn),27.3%
15,O=C(CC(CC(=O)c1ccccc1)c1ccco1)c1ccccc1,-1.01%
16,CCOC(=O)c1c(NC(=S)SC)sc(C(=O)N2CCc3ccccc3C2)c1C,-4.73%
17,COc1ccc(C(=O)C2CCCN(S(=O)(=O)c3cccc(C)c3)C2)c(C)c1 (stereo not drawn),-2.34%
18,CC(C)C(=O)Nc1cccc(NC(=O)c2ccc([N+](=O)[O-])cc2Cl)c1,18.7%
19,O=S(=O)(c1cccs1)N1CCc2ccccc2C1,6.27%
20,COc1cccc(OC)c1C(=O)Nc1c(C(=O)N2CCN(c3ccccn3)CC2)oc2ccccc12,-4.91%
